Experimental data taken from PubChem BioAssay (NCATS).
Activity calls are given as the source filed them. No rule for the calls is given here.

Each molecule was assayed on HIV-1 nucleocapsid protein NCp7 (binding to TG oligonucleotide) (assay: HIV Nucleocapsid (AID 346;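 also: potency is for inhibitors that block NC binding and lower polarization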)). Details: HIV-1 NC / fluorescein-TGTGTGTG probe, fluorescence polarization.
Summary of the method: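 Fluorescence polarization binding of 100 nM HIV-1 NC to 10 nM fluorescein-labelled TG4xF oligonucleotide. Buffer was Hepes pH 7.5 with 250mM NaCl, 1uM ZnCl2, TCEP and 2-mercaptoethanol. Compounds were incubated 1 hr at room temperature before the read.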
Potency is read from the fitted curve at half-maximal effect.

How did the Potency turn out when `COc1ncc2nc(C)c(=O)n(-c3ccccc3)c2n1` was run?
Its Potency is > 20 µM (inactive).

For `COc1cccc(-c2ccc3ncnc(N4CCOCC4)c3c2)c1`, which Potency is on record?
Its Potency is > 20 µM (inactive).

With `O=C(c1ccncc1)N1CCC2(CCCN(Cc3ccncc3)C2)CC1` as the molecule, how does the Potency read?
Its Potency is > 20 µM (inactive).

With `COC(=O)N1CCC2(CC1)CCN(C(c1ccccc1)c1ccccc1)CC2` as the molecule, how does the Potency read?
The Potency was > 20 µM (inactive).

Which Potency does the source give for `CS(=O)(=O)N1CCC2(CC1)CN(Cc1cc(C(F)(F)F)cc(C(F)(F)F)c1)C2` here?
The Potency was > 20 µM (inactive).

For `COc1ccc2[nH]cc(CCNc3ccnc(-c4cccnc4)n3)c2c1`, which Potency is on record?
Its Potency is > 20 µM (inactive).

`CCNc1ncc2nc(C)c(=O)n(C[C@H]3CCCO3)c2n1` was tested. Which Potency did it give?
The Potency was > 20 µM (inactive).

For `CC(C)NC(=O)N1CCC2(CC1)CCN(C(=O)c1csnn1)CC2`, which Potency is on record?
The Potency was > 20 µM (inactive).

Which Potency does the source give for `Cc1ccccc1-c1cc(N(C)C)ncn1` here?
Its Potency is > 20 µM (inactive).

How did the Potency turn out when `COc1ccc2[nH]cc(CCNc3ncncc3-c3cccc(C#N)c3)c2c1` was run?
The Potency was > 20 µM (inactive).

With `COc1ccc(CNc2ncnc3ccc(-c4c(C)noc4C)cc23)c(OC)c1` as the molecule, how does the Potency read?
The Potency was > 20 µM (inactive).

`COc1cccc(-c2cncnc2NCc2ccccc2OC)c1` was tested. Which Potency did it give?
The Potency was > 20 µM (inactive).

With `CS(=O)(=O)N1CCC[C@@]2(CCN(c3ccncc3)C2)C1` as the molecule, how does the Potency read?
Its Potency is > 20 µM (inactive).

With `O=C(c1cccc(F)c1)N1CCC[C@@]2(CCN(Cc3ccncc3)C2)C1` as the molecule, how does the Potency read?
The Potency was > 20 µM (inactive).

`Cn1cccc1C(=O)N1CCC2(CCCN(c3ccccn3)C2)CC1` was tested. Which Potency did it give?
Its Potency is > 20 µM (inactive).

`COCC(=O)N1CCC[C@@]2(CCN(C(=O)Nc3ccccc3)C2)C1` was tested. Which Potency did it give?
Its Potency is > 20 µM (inactive).

Which Potency does the source give for `CN(C)C(=O)c1ccc(-c2ccc3ncnc(N(C)Cc4ccco4)c3c2)cc1` here?
Its Potency is > 20 µM (inactive).

With `O=c1c(-c2ccc(F)cc2)nc2cncnc2n1C1CC1` as the molecule, how does the Potency read?
The Potency was > 20 µM (inactive).

With `COCCn1c(=O)c(-c2cccc(C#N)c2)nc2cnc(Nc3ccccc3)nc21` as the molecule, how does the Potency read?
Its Potency is 5.18 µM (active).

With `FC(F)(F)c1ccccc1-c1cc(NCc2cccs2)ncn1` as the molecule, how does the Potency read?
Its Potency is > 20 µM (inactive).

Which Potency does the source give for `O=C(c1ccncc1)N1CCC2(CCCN(c3ncccn3)C2)CC1` here?
Its Potency is > 20 µM (inactive).

How did the Potency turn out when `COc1ccc(C(=O)N2CCC[C@@]3(CCN(C(=O)Nc4cccc(C#N)c4)C3)C2)cc1` was run?
The Potency was > 20 µM (inactive).

How did the Potency turn out when `CC(=O)NCCNc1ncnc2ccc(-c3ccc(C(=O)N(C)C)cc3)cc12` was run?
Its Potency is > 20 µM (inactive).

With `O=C(c1cccc(F)c1)N1CCC2(CC1)CN(c1ccccn1)C2` as the molecule, how does the Potency read?
Its Potency is > 20 µM (inactive).

`CS(=O)(=O)N1CCC2(CC1)CN(C(c1ccccc1)c1ccccc1)C2` was tested. Which Potency did it give?
The Potency was > 20 µM (inactive).

Which Potency does the source give for `COc1ccc(-c2nc3cnc(OC)nc3n(Cc3cccs3)c2=O)cc1` here?
Its Potency is > 20 µM (inactive).

`COc1ccc(CNc2nc(-c3ccc(N(C)C)cc3)nc3ccccc23)c(OC)c1` was tested. Which Potency did it give?
Its Potency is > 20 µM (inactive).

For `COc1cccc(Nc2ncc3ncc(=O)n(C4CC4)c3n2)c1`, which Potency is on record?
Its Potency is > 4 µM (inactive).

With `O=C(Oc1ccccc1)N1CCC[C@@]2(CCN(c3ncccn3)C2)C1` as the molecule, how does the Potency read?
Its Potency is > 20 µM (inactive).

For `FC(F)(F)c1ccccc1-c1cc(N2CCNCC2)ncn1`, which Potency is on record?
The Potency was > 20 µM (inactive).

How did the Potency turn out when `COc1ccc2[nH]cc(CCNc3ccnc(-c4ccccc4C)n3)c2c1` was run?
Its Potency is > 20 µM (inactive).

`COc1ccc(Oc2ncc3ncc(=O)n(Cc4ccc(F)cc4)c3n2)cc1` was tested. Which Potency did it give?
The Potency was > 20 µM (inactive).

How did the Potency turn out when `COc1ccccc1CN1CCC2(CC1)CCN(S(C)(=O)=O)CC2` was run?
Its Potency is > 20 µM (inactive).

How did the Potency turn out when `COc1cccc(-c2nc(NCCN3CCOCC3)c3ccccc3n2)c1` was run?
The Potency was > 20 µM (inactive).

How did the Potency turn out when `O=c1c(-c2cccc(F)c2)nc2cncnc2n1Cc1ccccc1` was run?
The Potency was > 20 µM (inactive).

`COc1ccc2[nH]cc(CCNc3cc(-c4ccoc4)ncn3)c2c1` was tested. Which Potency did it give?
The Potency was > 20 µM (inactive).

How did the Potency turn out when `Cc1cccc(CNc2nc(-c3cccc(NS(C)(=O)=O)c3)nc3ccccc23)c1` was run?
Its Potency is > 20 µM (inactive).

Which Potency does the source give for `O=C(c1ccco1)N1CCC2(CC1)CN(c1ccccn1)C2` here?
Its Potency is > 20 µM (inactive).

Which Potency does the source give for `O=c1cnc2cnc(N3CCOCC3)nc2n1C1CC1` here?
Its Potency is > 20 µM (inactive).
